The results in this text go back to ChEMBL document CHEMBL1961873, “Compounds: GSK PKIS; Assays: Nanosyn kinase panel” (2012).

The target in experiment [1] is RAC-alpha serine/threonine-protein kinase (Homo sapiens) (UniProt P31749). The note with it: at 0.1 µM.
For experiment [2] the target is unchanged. Particulars: at 1 µM.
Experiment [3] addresses RAC-beta serine/threonine-protein kinase (Homo sapiens) (UniProt P31751). Particulars: at 0.1 µM.
For experiment [4] the target is unchanged. Particulars: at 1 µM.
The target in experiment [5] is RAC-gamma serine/threonine-protein kinase (Homo sapiens) (UniProt Q9Y243). The note with it: at 0.1 µM.
Experiment [6] shares this target. Particulars: at 1 µM.
Experiment [7] addresses G protein-coupled receptor kinase 6 (Homo sapiens) (UniProt P43250). The note with it: at 0.1 µM.
Experiment [8] shares this target. The note with it: at 1 µM.
In experiment [9] the target is T1, Rhodopsin kinase GRK7 (Homo sapiens) (UniProt Q8WTQ7).
T1 sequence (whole entry): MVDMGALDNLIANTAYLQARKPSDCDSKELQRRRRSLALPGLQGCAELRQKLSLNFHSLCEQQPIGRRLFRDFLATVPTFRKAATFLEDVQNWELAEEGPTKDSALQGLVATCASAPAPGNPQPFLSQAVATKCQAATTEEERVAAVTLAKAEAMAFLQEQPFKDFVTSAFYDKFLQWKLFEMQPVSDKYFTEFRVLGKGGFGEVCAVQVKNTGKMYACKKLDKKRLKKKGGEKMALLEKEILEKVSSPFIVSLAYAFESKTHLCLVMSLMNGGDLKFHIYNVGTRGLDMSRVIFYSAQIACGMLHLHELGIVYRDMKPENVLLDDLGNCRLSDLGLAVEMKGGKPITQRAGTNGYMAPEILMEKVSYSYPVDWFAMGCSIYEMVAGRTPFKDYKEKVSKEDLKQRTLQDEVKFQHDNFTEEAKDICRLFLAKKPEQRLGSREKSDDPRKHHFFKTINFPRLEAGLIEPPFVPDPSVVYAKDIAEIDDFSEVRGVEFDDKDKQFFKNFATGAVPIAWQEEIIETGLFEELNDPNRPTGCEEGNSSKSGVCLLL
The note with it: at 0.1 µM.

Experiment [10] has as its target T1, Rhodopsin kinase GRK7 (Homo sapiens). The note with it: at 1 µM.
Experiment [11] deals with Serine/threonine-protein kinase MRCK alpha (Homo sapiens) (UniProt Q5VT25). Particulars: at 0.1 µM.
For experiment [12] the target is unchanged. The note with it: at 1 µM.
The target in experiment [13] is Serine/threonine-protein kinase MRCK beta (Homo sapiens) (UniProt Q9Y5S2). Particulars: at 0.1 µM.
Experiment [14] has the same target. Particulars: at 1 µM.
Experiment [15] has as its target Ribosomal protein S6 kinase alpha-5 (Homo sapiens) (UniProt O75582). Particulars: at 0.1 µM.
The target is the same in experiment [16]. Particulars: at 1 µM.
Experiment [17] addresses Ribosomal protein S6 kinase alpha-4 (Homo sapiens) (UniProt O75676). Particulars: at 0.1 µM.
Experiment [18] shares this target. The note with it: at 1 µM.
Experiment [19] concerns the target Ribosomal protein S6 kinase beta-1 (Homo sapiens) (UniProt P23443). Particulars: at 0.1 µM.
Experiment [20] shares this target. The note with it: at 1 µM.

Chain of Serine/threonine-protein kinase MRCK beta (Homo sapiens) (Q9Y5S2 whole entry): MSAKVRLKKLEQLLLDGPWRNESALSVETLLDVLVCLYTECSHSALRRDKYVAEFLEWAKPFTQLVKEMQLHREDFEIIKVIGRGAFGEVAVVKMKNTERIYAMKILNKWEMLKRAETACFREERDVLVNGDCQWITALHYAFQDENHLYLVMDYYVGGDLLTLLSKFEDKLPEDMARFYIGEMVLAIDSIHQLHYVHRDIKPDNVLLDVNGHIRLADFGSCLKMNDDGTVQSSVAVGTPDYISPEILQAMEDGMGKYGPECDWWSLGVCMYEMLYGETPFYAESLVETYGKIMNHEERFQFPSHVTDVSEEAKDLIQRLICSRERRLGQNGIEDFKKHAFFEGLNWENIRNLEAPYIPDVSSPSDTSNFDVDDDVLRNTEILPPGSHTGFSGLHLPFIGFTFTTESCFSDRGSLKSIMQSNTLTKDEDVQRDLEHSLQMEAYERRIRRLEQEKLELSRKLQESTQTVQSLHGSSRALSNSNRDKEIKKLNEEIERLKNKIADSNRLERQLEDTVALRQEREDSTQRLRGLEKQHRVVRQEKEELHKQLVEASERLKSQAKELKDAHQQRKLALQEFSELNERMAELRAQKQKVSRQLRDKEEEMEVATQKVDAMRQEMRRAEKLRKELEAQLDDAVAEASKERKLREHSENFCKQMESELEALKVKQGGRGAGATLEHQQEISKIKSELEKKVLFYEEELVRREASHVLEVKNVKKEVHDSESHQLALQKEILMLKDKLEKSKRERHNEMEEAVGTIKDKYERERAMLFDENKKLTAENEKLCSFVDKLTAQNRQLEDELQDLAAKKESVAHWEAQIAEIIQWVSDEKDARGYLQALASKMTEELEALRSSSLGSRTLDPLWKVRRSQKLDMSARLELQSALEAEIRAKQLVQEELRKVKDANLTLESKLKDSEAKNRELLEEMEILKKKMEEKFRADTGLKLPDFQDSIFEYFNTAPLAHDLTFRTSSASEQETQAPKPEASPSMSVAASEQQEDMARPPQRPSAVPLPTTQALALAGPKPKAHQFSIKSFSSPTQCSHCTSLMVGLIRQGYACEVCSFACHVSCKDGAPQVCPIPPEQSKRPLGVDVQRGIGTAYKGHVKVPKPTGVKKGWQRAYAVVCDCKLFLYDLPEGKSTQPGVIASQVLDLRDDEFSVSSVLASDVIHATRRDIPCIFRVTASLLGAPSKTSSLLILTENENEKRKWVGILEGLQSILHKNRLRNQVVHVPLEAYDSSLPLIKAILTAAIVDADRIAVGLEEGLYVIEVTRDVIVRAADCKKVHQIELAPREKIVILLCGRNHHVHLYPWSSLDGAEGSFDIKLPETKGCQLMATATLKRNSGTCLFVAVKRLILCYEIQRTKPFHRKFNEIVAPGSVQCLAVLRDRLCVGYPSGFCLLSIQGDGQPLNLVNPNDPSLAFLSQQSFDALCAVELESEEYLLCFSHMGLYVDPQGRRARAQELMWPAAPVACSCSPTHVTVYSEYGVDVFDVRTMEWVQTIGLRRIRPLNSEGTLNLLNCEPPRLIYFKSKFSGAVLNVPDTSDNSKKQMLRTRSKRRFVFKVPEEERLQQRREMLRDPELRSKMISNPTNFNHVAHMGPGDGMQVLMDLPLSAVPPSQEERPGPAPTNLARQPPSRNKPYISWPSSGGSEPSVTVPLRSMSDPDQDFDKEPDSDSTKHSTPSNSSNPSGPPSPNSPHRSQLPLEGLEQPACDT
Chain of Ribosomal protein S6 kinase alpha-5 (Homo sapiens) (O75582 whole entry, looked up): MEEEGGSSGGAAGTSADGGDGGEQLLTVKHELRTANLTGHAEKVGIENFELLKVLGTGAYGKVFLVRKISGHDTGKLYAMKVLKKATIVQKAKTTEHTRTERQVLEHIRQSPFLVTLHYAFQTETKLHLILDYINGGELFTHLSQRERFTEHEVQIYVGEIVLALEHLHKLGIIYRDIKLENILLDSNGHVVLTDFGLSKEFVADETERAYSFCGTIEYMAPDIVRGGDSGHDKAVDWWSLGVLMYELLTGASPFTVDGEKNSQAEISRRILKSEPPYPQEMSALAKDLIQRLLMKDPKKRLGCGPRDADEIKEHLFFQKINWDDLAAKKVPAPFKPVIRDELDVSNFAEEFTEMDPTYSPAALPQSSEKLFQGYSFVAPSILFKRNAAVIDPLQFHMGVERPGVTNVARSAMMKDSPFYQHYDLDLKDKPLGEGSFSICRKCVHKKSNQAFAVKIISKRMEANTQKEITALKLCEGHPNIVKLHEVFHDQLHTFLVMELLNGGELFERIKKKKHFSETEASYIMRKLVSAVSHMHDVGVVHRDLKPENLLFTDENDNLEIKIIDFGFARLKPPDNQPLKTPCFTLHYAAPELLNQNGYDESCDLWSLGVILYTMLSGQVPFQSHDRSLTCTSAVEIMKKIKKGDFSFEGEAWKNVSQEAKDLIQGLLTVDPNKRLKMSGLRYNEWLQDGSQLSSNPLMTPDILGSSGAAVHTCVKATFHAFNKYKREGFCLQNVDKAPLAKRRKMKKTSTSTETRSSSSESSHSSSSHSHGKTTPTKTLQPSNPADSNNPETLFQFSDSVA
Chain of Ribosomal protein S6 kinase alpha-4 (Homo sapiens) (O75676 whole entry, looked up): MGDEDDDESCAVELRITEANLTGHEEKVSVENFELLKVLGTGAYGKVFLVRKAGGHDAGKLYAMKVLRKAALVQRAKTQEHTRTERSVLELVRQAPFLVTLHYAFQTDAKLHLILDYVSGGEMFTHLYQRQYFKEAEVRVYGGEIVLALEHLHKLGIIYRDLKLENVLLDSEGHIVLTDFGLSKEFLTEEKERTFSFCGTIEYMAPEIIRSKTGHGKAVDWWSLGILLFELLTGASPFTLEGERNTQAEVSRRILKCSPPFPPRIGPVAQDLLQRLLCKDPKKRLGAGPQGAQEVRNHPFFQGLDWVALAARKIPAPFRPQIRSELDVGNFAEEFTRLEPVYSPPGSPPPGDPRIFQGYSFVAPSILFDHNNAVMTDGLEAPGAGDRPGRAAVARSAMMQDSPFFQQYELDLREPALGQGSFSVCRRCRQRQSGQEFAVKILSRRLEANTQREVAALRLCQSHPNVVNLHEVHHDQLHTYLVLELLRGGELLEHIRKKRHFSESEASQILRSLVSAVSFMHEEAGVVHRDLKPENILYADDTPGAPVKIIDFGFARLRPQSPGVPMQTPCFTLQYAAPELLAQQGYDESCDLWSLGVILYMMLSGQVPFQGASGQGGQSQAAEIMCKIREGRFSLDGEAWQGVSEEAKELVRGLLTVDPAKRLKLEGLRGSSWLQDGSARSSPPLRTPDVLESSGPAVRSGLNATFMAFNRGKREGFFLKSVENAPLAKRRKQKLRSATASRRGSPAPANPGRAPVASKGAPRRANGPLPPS
Chain of RAC-gamma serine/threonine-protein kinase (Homo sapiens) (Q9Y243 whole entry): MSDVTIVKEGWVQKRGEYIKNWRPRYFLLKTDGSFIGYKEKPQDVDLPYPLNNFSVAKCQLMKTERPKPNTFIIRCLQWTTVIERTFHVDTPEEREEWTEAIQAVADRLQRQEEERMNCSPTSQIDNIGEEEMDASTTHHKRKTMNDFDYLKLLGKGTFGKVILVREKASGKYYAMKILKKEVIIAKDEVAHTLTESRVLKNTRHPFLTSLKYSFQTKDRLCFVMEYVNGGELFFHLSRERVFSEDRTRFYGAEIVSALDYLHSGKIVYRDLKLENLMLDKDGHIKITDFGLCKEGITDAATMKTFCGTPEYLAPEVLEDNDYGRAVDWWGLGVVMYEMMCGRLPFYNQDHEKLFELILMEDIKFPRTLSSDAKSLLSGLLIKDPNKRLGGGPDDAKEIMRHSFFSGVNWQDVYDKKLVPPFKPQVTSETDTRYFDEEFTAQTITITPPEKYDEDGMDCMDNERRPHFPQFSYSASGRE
Chain of G protein-coupled receptor kinase 6 (Homo sapiens) (P43250 whole entry, looked up): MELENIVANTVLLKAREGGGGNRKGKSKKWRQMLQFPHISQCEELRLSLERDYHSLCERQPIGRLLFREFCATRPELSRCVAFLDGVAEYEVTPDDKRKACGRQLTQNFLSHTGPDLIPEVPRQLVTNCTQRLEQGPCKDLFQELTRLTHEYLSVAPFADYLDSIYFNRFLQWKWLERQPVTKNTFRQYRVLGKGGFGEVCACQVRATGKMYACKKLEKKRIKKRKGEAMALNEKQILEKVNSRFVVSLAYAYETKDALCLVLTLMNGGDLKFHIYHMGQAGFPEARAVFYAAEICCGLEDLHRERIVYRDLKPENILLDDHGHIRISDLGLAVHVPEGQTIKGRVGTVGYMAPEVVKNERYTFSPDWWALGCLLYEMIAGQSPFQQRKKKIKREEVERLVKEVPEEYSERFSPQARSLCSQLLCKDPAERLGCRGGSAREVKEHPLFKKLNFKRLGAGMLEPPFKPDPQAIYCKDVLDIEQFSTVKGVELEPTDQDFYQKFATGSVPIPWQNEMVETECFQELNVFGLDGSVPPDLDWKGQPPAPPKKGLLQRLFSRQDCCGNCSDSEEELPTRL
Chain of RAC-beta serine/threonine-protein kinase (Homo sapiens) (P31751 whole entry): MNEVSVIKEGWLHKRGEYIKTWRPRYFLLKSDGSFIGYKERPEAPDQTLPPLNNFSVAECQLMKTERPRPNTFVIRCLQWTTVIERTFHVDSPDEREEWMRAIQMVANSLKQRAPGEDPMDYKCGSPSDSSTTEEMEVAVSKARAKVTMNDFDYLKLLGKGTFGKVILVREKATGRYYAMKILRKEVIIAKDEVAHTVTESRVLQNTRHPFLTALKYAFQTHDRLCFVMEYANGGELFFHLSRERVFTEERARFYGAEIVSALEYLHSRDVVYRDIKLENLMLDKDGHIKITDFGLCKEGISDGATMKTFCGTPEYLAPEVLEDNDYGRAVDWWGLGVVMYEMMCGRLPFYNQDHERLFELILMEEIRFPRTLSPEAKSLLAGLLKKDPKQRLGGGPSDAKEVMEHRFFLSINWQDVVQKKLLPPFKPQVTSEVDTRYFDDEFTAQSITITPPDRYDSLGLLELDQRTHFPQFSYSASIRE

The inhibition is the drop in the measured response relative to a control, in per cent. On to `CS(=O)(=O)CCN(CC#N)Cc1ccc(-c2ccc3ncnc(Nc4ccc(OCc5cccc(F)c5)c(Cl)c4)c3c2)o1`, for which the inhibition in experiment [1] was -1.63%; in experiment [2] it was -3.32%; in experiment [3] it was -3.4%; in [4], -2.91%; in [5] it was -3.18%; in experiment [6], -0.79%. Also, the inhibition is 0.99% in [7]; 3.25% in [8]; 6.9% in experiment [9]; 2.37% in [10]; -0.15% in experiment [11]; -1.53% in experiment [12]. Further, the inhibition was -0.05% in experiment [13]; -0.09% in experiment [14]; 0.54% in experiment [15]; -1.33% in experiment [16]; 1.06% in experiment [17]; 1.76% in experiment [18]. For the same compound, the inhibition in experiment [19] came out at 0.1%; in experiment [20] it was 0.27%.

As for `Cc1cc(O)cc(C)c1/C=C/c1cncc(-c2nn[nH]n2)c1`, the inhibition is -2.92% in [1]; -4.1% in experiment [2]; -1.95% in [3]; -2.32% in experiment [4]; -2.52% in [5]; -2.46% in [6]. The inhibition in experiment [7] is 1.06%; in experiment [8], 5.14%; in experiment [9], 2.35%; in experiment [10], 4.65%; in experiment [11] it was -0.28%; in [12] it was -0.43%. For the same compound, the inhibition was determined as 0.47% in experiment [13]; 0.57% in experiment [14]; 3.79% in experiment [15]; 1.87% in experiment [16]; 1.46% in experiment [17]; 2.78% in [18]. For the same compound, the inhibition in experiment [19] is 1.11%; in experiment [20] it was 1.97%.

Regarding `O=C(Nc1n[nH]c2nc(-c3ccco3)c(Br)cc12)C1CC1`, the inhibition was found to be 0.59% in [1]; 0.53% in experiment [2]; 2.1% in experiment [3]; 2.15% in [4]; 0.47% in [5]; 1.46% in [6]. The inhibition in experiment [7] was -0.71%; in experiment [8] it was -0.55%; in experiment [9], 3.55%; in [10], 4.09%; in [11] it was 0.4%; in [12] it was -0.6%. Besides, the inhibition in [13] amounted to 1.27%; in experiment [14], 0.57%; in experiment [15] it was 3.55%; in experiment [16] it was 1.89%; in experiment [17], 0.7%; in experiment [18], 2.64%. For the same compound, the figures for the inhibition in experiment [19] and in experiment [20] were 1.19% and 2.07%, respectively.

As for `CCn1c(-c2nonc2N)nc2c(C#CC(C)(C)O)nc(CN3CCCC3)cc21`, the inhibition in [1] stood at 8.37%; in experiment [2], 54.9%; in experiment [3] it was 10%; in experiment [4] it was 55.5%; in experiment [5] it was 18.8%; in [6] it was 78.7%. Also, the inhibition was -2.28% in experiment [7]; -0.02% in experiment [8]; -4.34% in [9]; 3.4% in experiment [10]; 2.53% in experiment [11]; 0.11% in [12]. Further, the inhibition in experiment [13] came to 1.98%; in experiment [14], 4.91%; in experiment [15], 0.29%; in [16], 3.07%; in experiment [17], 2%; in experiment [18] it was 6.06%. In addition, the inhibition is 0.33% in [19] and 1.37% in experiment [20].

With `NS(=O)(=O)c1ccc(N/N=C2\C(=O)Nc3ccc(C(=O)NCCc4c[nH]cn4)cc32)cc1`, the inhibition in experiment [1] was 1.49%; in experiment [2], 0.74%; in experiment [3], 3.41%; in experiment [4], 1.59%; in experiment [5] it was 1.65%; in experiment [6], 2.39%. For the same compound, the inhibition in experiment [7] is 5.89%; in experiment [8], 9.39%; in experiment [9] it was 5.2%; in experiment [10], 7.5%; in [11], -0.15%; in experiment [12], 2.43%. In addition, the inhibition in experiment [13] was found to be 1.24%; in experiment [14] it was 2.13%; in experiment [15], 4.49%; in [16], 5.44%; in [17] it was 4.34%; in [18], 18.7%. Also, the inhibition in [19] is 2.49%; in experiment [20] it was 8.75%.

Turning to `[O-][S+]1CCN(Cc2ccc(-c3ccc4ncnc(Nc5ccc(OCc6ccccc6)c(F)c5)c4c3)o2)CC1`, the inhibition is 0.83% in [1]; -0.19% in [2]; 2.53% in experiment [3]; 0.9% in experiment [4]; 0.99% in experiment [5]; 1.21% in experiment [6]. Besides, the inhibition in experiment [7] was 3.78%; in experiment [8], -2.01%; in experiment [9], 1.86%; in experiment [10], -0.58%; in experiment [11] it was 0.13%; in [12] it was -0.47%. In addition, the inhibition was -0.5% in [13]; 0.8% in experiment [14]; 1.59% in experiment [15]; 1.41% in experiment [16]; -0.07% in experiment [17]; 2.42% in [18]. Moreover, the inhibition in [19] worked out at 0.52%; in experiment [20], 0.86%.

Regarding `CC(C)=Cc1cccc2c1/C(=N/Nc1ccc(S(N)(=O)=O)cc1)C(=O)N2`, the inhibition amounted to 0.31% in experiment [1]; 0.65% in experiment [2]; 0.76% in experiment [3]; 0.93% in [4]; 2.87% in experiment [5]; 0.49% in experiment [6]. The inhibition in [7] was 3.06%; in [8] it was 8.62%; in experiment [9], 1.04%; in experiment [10], -0.7%; in experiment [11] it was 1.91%; in experiment [12] it was 3.43%. Moreover, the inhibition is -0.74% in experiment [13]; 0.5% in experiment [14]; 7.7% in [15]; 11.4% in [16]; 2.65% in experiment [17]; 15.9% in experiment [18]. The inhibition worked out at 1.06% in experiment [19] and 5.23% in experiment [20].
